TGFb SMAD3 inh – TGF-b pathway inhibition | HepG2 CAGA-GFP TGF-b/SMAD3 reporter, GFP fluorescence, 18 h; TGF-beta stimulated, 500 pg/mL final | 410,000 compounds, 1.2% hits | Potency, µM (series often up to 46.1 µM), without a hit: top-dose activity, negative = inhibition, most hits filed as inhibitors; note: % is set by controls: 0 for no effect and ±100 for the full control effect; nearly all actives have a fitted effect of over 65% in size
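TGF-beta reporter screen: HEPG2 CAGA-GFP, 1% FBS, 500 pg/mL TGF-beta final, 18 h; per-cell GFP summed per well; curves fitted and categorized by class.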
HepG2 viability – kills HepG2 cells in TGF-b inhibitor counter-screen. HepG2 CAGA-GFP viability, ATP luminescence, 18 h. Potency, µM (highest dose often 46.1 µM), for the others: top-dose activity change, negative = cytotoxicity, actives largely listed as cytotoxic. 410,000 compounds, 0.76% hits. AID 588856
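CellTiter-Glo luminescence gave cytotoxicity after 18 hours at 37 degrees C. The cells were HepG2 CAGA-GFP in 1% FBS DMEM, stimulated with 500 pg/mL TGF-beta after compound addition. %Activity was normalised to no-cell wells (complete cell-killing) and DMSO (no toxicity), and curves were fitted and classified.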
Gal4-VP16 FLuc – counter-screen for ROR gamma inhibitors: Gal4-VP16 reporter | Drosophila S2 Gal4-VP16 UAS-luciferase, luminescence, 20 h | 310,000 compounds, 3.5% hits | Potency, µM (titrated, usually from 53.6 µM), for the others: top-dose activity, negative = inhibition, most hits filed as inhibitors;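 note: Gal4-VP16 expression switched on by copper sulfate through the metallothionein promoter; % is set by controls: 0 for no effect and ±100 for the full control effect; nearly all actives have a fitted effect of over 50% in size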
S2 tox – viability counter-screen for ATXN expression inhibitors | S2 cells (HEK-293 line with an ATXN2-luciferase reporter) viability, CellTiter-Fluor protease fluorescence, 24 h | Potency, µM (series often up to 56.7 µM), actives largely listed as cytotoxic | 400,000 compounds, 0.49% hits | AID 651635; note: nearly all actives have a fitted effect of over 40% in size
RORgamma inh – inhibitors of mouse ROR gamma transcriptional activity | Potency, µM (titrated, usually from 53.6 µM), for the others: at the highest dose activity change, negative = inhibition, usual class: inhibitors | P51450 | Drosophila S2 Gal4-RORgamma UAS-luciferase reporter, 20 h | 310,000 compounds, 5.4% hits | AID 2551; note: % is set by controls: 0 for no effect and ±100 for the full control effect; nearly all actives have a fitted effect of over 60% in size
Target sequence (P51450 whole entry, looked up, the tested form may be a part): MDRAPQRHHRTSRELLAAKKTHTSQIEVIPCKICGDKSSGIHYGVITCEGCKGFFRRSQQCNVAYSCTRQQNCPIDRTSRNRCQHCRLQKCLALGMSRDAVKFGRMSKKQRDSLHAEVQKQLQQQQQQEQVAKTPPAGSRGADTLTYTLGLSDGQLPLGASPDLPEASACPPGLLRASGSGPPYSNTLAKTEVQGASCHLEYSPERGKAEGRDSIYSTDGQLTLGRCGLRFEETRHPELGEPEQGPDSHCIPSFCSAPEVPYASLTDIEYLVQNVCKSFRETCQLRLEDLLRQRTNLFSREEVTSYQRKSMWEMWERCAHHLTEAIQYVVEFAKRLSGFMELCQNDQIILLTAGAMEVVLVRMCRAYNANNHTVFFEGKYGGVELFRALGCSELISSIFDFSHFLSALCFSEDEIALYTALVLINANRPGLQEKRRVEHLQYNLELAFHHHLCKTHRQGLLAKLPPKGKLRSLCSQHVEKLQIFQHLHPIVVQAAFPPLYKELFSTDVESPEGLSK
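Luciferase reporter read in Schneider cells carrying Gal4-RORγ (mouse) and UAS-Photinus luciferase; cells given compound 1 h before 700 uM copper sulfate induction, then incubated 20 h at ambient temperature.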
ATXN2 expr inh – inhibitors of ATXN2 expression | 360,000 compounds, 0.72% hits | Potency, µM (highest dose often 57 µM), for the others: top-dose activity change, negative = inhibition, usual class: inhibitors | HEK-293 ATXN2-luciferase reporter, luminescence, 24 h; note: % is set by controls: 0 for no effect and ±100 for the full control effect; nearly all actives have a fitted effect of over 55% in size
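qHTS (up to 57 uM final) was run with 24 h compound exposure of reporter cells at 37 °C. Each well was multiplexed: SteadyGlo luminescence measured ATXN2-luciferase expression after a fluorogenic Gly-Phe-AFC viability readout (25 uM final).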
Starred values were filed as active, the others as inactive; i = inactive; u = inconclusive; x = no result shown; [ ] = another dose, or the depositor's remark. Most compounds without a hit are left out; they make up all but 6.1% or so of the library. Calls come from the whole dose curve; as a rule, active = well fitted curve in the direction sought with a large enough effect; inconclusive = small, poorly fitted or top-dose-only effect, or another doubt; inactive = no such curve, though single readings can be large; an effect the other way counts as inactive or inconclusive. Potency is the fitted concentration of half-maximal effect.

SMILES	TGFb SMAD3 inh	HepG2 viability	Gal4-VP16 FLuc	S2 tox	RORgamma inh	ATXN2 expr inh
CN1C(=O)/C(=N\OC(=O)c2cccc3ccccc23)c2ccccc21	u	-43%	11µM*	i	u	5%
COc1ccc(-n2c(=O)c(-c3cccs3)nc3cnc(N4CCOCC4)nc32)cc1	x	x	-13%	x	11%	x
N#Cc1c(-n2ncnc2-c2ccccc2C(F)(F)F)sc2c1CCCCC2	-3%	-33%	x	i	x	9%
CCCN(C(=O)Cn1nc(Cc2ccncc2)c2ccccc2c1=O)c1ccccc1C	u	-32%	x	x	x	x
CC1=NN(C(=O)c2ccccc2-n2cccc2)C(O)(C(F)(F)F)C1 (centres undefined)	u	-16%	u	i	10µM*	2%
COCC(=O)Nc1cc(C(=O)N2CCCCC2c2nccs2)c2c(c1)nc(-c1ccncc1)n2C (centres undefined)	x	x	x	i	x	x
CC(C)c1ccc(Nc2c(-c3ccccn3)nc3ccccn23)cc1	u	10µM*	x	u	x	u
Cc1ccc2ncccc2c1NC(=S)NC(=O)c1ccccc1	-13%	9%	25%	i	8.9µM*	x
COc1ccc(C2CC(=O)N(Cc3ccc(F)cc3)c3ccccc3S2)cc1 (centres undefined)	16µM*	-43%	x	u	x	u
CCOc1ccc(-c2cn(-c3cccc(SC)c3)c(=O)[nH]2)cc1	1%	-12%	-7%	i	7%	7%
COc1cccc(C(C)(O)c2nc(-c3ccccc3C)cs2)c1 (centres undefined)	u	-30%	x	i	x	0%
COc1nn(CC(=O)N2N=C(C)CC2(O)C(F)(F)F)cc1[N+](=O)[O-] (centres undefined)	-17%	9%	-1%	i	3.2µM*	1%
CCC1CCCCN1C(=O)Cn1c(=O)n(-c2ccc(Cl)c(Cl)c2)c(=O)c2c(C)c(C(=O)N(C)C)sc21 (centres undefined)	-8%	-20%	x	x	x	x
COc1ccccc1/C=C\C=N\n1c(-c2ccc(Cl)cc2Cl)n[nH]c1=S	-4%	-24%	10µM*	i	7.9µM*	11%
CCCN1C(=O)c2[nH]nc(-c3ccccc3O)c2C1c1ccc(OCc2ccccc2)c(OC)c1 (centres undefined)	13µM*	-42%	x	x	x	x
C=C(C)COc1ccc(-c2n[nH]c(C)c2Oc2ccccc2OC)c(O)c1	u	-96%	-16%	u	1.6µM*	u
O=C(N/N=C/c1ccccc1O)C1CC(=O)N(c2ccc(F)cc2)C1 (centres undefined)	u	-3%	6.3µM*	i	2.8µM*	u
C/C(=N\NC(=O)c1ccoc1C)c1ccc(Br)s1	1%	-13%	11µM*	i	6.3µM*	36%
O=C(c1ccccc1C(F)(F)F)N1CCOc2c(cc(-c3nc4ccccc4s3)cc2OC2CCOC2)C1 (centres undefined)	x	x	x	i	x	x
CCOc1cc2[nH]c(=S)n(CC3CCCO3)c(=O)c2cc1OCC (centres undefined)	18%	-4%	u	i	11µM*	2%
Cc1ccc(/C=N/NC(=O)c2cccc3ccccc23)o1	-7%	1%	u	i	0%	16%
CCC(=O)Nc1ccc2ccccc2c1	1%	18%	0%	i	31%	17%
COc1cccc(/C=N/NC(=O)c2cc3c(OC)cccc3[nH]2)c1O	u	-18%	2.2µM*	i	0.79µM*	u
CCOC(=O)c1[nH]c(C)c(CCC(=O)N2CCN(c3cccc(C)c3C)CC2)c1C	u	-2%	x	i	x	-30%
Cn1c(/C=N/Nc2nc3ccccc3[nH]2)nc2ccccc21	u	-24%	13µM*	i	4.5µM*	53%
SMILES	TGFb SMAD3 inh	HepG2 viability	Gal4-VP16 FLuc	S2 tox	RORgamma inh	ATXN2 expr inh
CN(CC1COc2ccccc2O1)C(=S)NC1CCCCC1 (centres undefined)	u	-27%	u	i	13µM*	4%
COc1ccc(OC)c(NC(=O)CSc2nccn2-c2cc(C)cc(C)c2)c1	-23%	-32%	x	i	x	-9%
Cc1cccc(Nc2nc(N3CCCCC3)nc(N3CCCCC3)n2)c1	-10%	-31%	-9%	i	33%	-12%
COc1ccc2ccccc2c1CN1CCc2nnc(C(NS(C)(=O)=O)C(C)C)n2CC1 (centres undefined)	x	x	x	i	x	x
COc1cc(C)c(CN2CCC3(CCC(CNC(=O)c4ccnn4C)O3)CC2)cc1C (centres undefined)	x	x	x	i	x	x
O=C(NCc1cccnc1)c1cnn(-c2nccc(-c3cccs3)n2)c1C1CC1	x	x	x	i	x	x
O=c1[nH]c(COc2ccccc2)nc2ccccc12	-5%	-6%	17%	u	24%	x
N#Cc1ncc(-c2ccc3c(c2)OCCOCCOCCOCCOCCO3)nc1C#N	11%	4%	4.5µM*	i	11µM*	7%
NS(=O)(=O)c1ccc(CCNC(=O)NC2(C(F)(F)F)Oc3ccccc3O2)cc1	0%	-28%	u	i	11µM*	-23%
COc1cccc(C2CC(=O)Nc3c2c(=O)n(C)c2ncnn32)c1OC (centres undefined)	4%	-23%	x	i	x	1%
CC(C)CN(CC(C)C)c1ccc(/C=C/c2nc3ccccc3s2)cc1	-22%	-19%	x	x	x	x
CCCc1nc2ccccc2n1C(=S)SC	-11%	-10%	u	i	11µM*	-4%
COc1ccc(CN(N=O)C2CC(=O)N(c3ccc(OC)cc3)C2=O)cc1 (centres undefined)	-15%	0%	14µM*	i	u	-21%
C=CCn1c(N/N=C/c2ccc(O)cc2)nc2ccccc2c1=O	-17%	-48%	-15%	i	u	37%
COc1ccc(-c2ccc3c(c2)O[C@H](CN(C)C(=O)Nc2ccccc2F)[C@@H](C)CN([C@H](C)CO)S3(=O)=O)cc1	0%	-33%	x	i	x	-37%
COC(=O)c1ccc(Cn2c(SCc3ccccc3)nc3ccncc32)cc1	-30%	-2%	x	x	x	x
CCS(=O)(=O)c1nnnn1-c1ccccc1S(C)(=O)=O	11µM*	-2%	u	u	u	-26%
C[C@@H]1[C@H](c2ccccc2)OCCS(=O)(=O)N1Cc1ccc(F)cc1	-17%	2%	x	x	x	x
COc1cc(C(=O)N2CCc3c([nH]c4ccccc34)C2c2ccc(C)cc2)cc(OC)c1OC (centres undefined)	u	-26%	x	x	x	x
Cc1cccc(NC(=O)CSc2nc3c([nH]c4ccccc43)c(=O)n2-c2ccc(F)cc2)c1C	18%	-2%	x	x	x	x
Cc1ccc(Cl)cc1N1CCN(S(=O)(=O)c2ccc3[nH]c4c(c3c2)CCCC4)CC1	10µM*	-4%	x	i	x	-6%

Source: PubChem
